Data as given in ChEMBL document CHEMBL3988442, “University of Dundee, Small-Polar-MMV Screening Library” (2021).
For some assays here: Results with a measured potency or affinity are listed apart.

Key:
Parameters in all cases: scale not given: direction of the effect not stated beside the values
[1] = molecular target: Protein translocase subunit SecA (Escherichia coli (strain K12)) (UniProt P10408); experiment: Assay to Identify E. coli SecA ATPase Inhibitors; type: functional; settings: 30 µM
Chain of Protein translocase subunit SecA (Escherichia coli (strain K12)) (P10408 whole entry): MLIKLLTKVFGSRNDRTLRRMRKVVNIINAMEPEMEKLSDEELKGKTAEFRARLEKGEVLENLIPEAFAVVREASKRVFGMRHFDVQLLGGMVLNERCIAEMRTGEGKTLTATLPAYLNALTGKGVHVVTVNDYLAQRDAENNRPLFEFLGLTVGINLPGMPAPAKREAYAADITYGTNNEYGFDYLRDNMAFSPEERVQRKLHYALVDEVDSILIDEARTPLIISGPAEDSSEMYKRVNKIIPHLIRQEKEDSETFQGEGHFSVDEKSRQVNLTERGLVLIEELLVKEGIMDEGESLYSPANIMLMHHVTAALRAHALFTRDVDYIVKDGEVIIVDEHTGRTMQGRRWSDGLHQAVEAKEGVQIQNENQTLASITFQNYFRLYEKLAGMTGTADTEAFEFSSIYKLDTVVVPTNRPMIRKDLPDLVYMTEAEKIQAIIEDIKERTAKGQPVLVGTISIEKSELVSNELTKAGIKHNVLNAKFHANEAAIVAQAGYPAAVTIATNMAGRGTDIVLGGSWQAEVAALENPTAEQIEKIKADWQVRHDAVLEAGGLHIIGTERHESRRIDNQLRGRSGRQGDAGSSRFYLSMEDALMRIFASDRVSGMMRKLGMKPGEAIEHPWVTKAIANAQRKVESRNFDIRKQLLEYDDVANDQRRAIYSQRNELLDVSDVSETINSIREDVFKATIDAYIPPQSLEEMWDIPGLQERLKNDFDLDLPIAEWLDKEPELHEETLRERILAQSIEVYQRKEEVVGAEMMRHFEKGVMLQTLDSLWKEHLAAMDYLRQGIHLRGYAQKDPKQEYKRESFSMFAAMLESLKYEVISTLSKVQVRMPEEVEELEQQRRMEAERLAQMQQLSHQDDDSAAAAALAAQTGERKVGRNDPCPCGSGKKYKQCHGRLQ

[2] = molecular target: T1, Ubiquitin-activating enzyme e1, putative (Leishmania donovani (strain BPK282A1)) (UniProt E9BSI1); experiment: Leishmania donovani Ubiquitin Activating Enzyme (LdE1); type: functional; settings: 30 µM
T1 sequence (whole entry): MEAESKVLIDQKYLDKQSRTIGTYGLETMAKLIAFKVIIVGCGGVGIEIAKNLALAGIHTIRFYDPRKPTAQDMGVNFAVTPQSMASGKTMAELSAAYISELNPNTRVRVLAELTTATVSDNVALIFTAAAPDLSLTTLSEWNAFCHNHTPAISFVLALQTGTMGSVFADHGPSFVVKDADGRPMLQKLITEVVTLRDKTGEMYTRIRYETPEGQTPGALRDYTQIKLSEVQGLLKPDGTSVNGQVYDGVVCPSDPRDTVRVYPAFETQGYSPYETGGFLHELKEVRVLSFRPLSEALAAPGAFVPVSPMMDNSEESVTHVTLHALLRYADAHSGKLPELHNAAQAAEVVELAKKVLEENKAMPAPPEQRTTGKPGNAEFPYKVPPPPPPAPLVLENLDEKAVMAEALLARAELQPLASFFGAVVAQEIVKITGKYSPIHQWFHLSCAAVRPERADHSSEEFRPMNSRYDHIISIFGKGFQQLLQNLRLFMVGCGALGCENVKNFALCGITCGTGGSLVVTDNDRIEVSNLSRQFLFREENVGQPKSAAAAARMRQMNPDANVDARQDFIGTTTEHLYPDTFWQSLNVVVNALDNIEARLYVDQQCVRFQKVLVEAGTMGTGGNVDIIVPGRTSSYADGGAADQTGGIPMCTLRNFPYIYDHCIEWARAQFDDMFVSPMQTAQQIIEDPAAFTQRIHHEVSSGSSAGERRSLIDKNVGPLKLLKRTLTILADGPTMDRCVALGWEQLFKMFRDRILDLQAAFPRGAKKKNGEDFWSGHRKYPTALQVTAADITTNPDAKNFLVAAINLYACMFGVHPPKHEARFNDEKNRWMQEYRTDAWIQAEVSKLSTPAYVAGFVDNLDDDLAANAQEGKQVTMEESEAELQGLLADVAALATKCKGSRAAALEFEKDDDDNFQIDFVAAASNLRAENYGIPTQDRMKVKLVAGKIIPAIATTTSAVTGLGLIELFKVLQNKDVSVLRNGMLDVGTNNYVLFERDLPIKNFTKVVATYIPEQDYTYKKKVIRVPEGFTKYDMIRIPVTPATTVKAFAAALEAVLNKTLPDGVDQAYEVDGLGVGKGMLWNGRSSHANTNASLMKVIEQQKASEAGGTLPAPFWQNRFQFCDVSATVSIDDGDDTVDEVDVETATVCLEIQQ

[3] = molecular target: AMP-activated protein kinase, AMPK (Homo sapiens) (UniProt P54646+O43741+P54619+Q9UGJ0+Q9Y478+Q13131+Q9UGI9); experiment: AMP-dependent Kinase enzyme assay. An in vitro enzyme assay that detects ADP turnover that is directly proportional to AMPK activity. This uses naive AMPK that is activated during the assay with MK-8722; type: functional; settings: 30 µM
[4] = molecular target: Sialic acid-binding Ig-like lectin 9 (Homo sapiens) (UniProt Q9Y336); experiment: Hs-Siglec9 ALPHAscreen SOP 20170721; settings: 10 µM
Chain of Sialic acid-binding Ig-like lectin 9 (Homo sapiens) (Q9Y336 whole entry): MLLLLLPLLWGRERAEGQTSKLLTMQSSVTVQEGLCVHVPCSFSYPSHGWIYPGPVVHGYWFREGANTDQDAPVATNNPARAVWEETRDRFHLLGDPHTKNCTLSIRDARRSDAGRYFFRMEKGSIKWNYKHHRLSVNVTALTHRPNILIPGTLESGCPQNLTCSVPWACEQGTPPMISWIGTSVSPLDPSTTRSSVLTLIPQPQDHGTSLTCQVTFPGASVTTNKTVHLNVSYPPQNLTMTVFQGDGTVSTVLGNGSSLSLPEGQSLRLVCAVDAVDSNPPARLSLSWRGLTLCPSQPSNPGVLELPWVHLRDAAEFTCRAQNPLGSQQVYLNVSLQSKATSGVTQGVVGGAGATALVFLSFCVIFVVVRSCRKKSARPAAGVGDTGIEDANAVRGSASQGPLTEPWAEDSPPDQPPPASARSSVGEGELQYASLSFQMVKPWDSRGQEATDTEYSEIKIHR

Trypanosoma cruzi = experiment: Trypanosoma cruzi phosphomannomutase and mannose-1-phosphate guanylyltransferase assay; type: functional; settings: 10 µM
[5] = molecular target: T2, Arginase-2, mitochondrial (Homo sapiens) (UniProt P78540); experiment: in vitro enzyme assay to detect the production of urea directly proportional to the activity of Arginase II; type: functional; settings: 33.3 µM; also: in the data most compounds retested in dose-response had high values
T2 sequence (whole entry): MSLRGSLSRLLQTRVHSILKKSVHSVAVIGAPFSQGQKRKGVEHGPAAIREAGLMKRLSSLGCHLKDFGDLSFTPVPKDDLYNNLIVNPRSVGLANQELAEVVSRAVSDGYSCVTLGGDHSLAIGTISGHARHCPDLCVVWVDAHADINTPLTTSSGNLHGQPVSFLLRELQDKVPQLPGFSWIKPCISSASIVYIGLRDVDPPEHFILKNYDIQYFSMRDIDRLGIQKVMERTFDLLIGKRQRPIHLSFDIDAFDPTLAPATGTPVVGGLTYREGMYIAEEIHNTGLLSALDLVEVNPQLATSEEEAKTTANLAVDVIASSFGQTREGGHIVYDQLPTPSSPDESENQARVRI

[6] = molecular target: T3, Proteasome subunit beta (Trypanosoma cruzi) (UniProt O96673); experiment: Trypanosoma cruzi proteasome chymotrypsin-like activity (TcProtChymo) assay.; also: in the data most compounds retested in dose-response had high values; type: functional; settings: 9.37 µM
T3 sequence (whole entry): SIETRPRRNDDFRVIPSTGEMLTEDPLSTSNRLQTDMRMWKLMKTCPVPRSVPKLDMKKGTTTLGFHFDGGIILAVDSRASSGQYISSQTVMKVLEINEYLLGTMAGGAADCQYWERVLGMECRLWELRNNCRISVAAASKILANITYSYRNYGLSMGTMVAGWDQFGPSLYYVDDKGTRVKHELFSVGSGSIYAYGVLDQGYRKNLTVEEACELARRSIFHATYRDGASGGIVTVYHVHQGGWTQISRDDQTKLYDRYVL

Homo sapiens = organism: Homo sapiens; experiment: To identify inhibition of the IFN signalling (Jak-Stat) pathway via expression of an eGFP reporter gene under the control of an IFN-stimulated response element (ISRE) containing MxA promoter.; type: functional; settings: 30 µM
[7] = molecular target: T4, Tyrosyl-tRNA synthetase, putative (Trypanosoma cruzi (strain CL Brener)) (UniProt Q4DSP6); experiment: Trypanosoma cruzi tyrosyl tRNA synthetase (TcYRS) _High Tyrosine SOP; type: functional; settings: 30 µM; also: in the data most compounds retested in dose-response had high values
T4 sequence (whole entry): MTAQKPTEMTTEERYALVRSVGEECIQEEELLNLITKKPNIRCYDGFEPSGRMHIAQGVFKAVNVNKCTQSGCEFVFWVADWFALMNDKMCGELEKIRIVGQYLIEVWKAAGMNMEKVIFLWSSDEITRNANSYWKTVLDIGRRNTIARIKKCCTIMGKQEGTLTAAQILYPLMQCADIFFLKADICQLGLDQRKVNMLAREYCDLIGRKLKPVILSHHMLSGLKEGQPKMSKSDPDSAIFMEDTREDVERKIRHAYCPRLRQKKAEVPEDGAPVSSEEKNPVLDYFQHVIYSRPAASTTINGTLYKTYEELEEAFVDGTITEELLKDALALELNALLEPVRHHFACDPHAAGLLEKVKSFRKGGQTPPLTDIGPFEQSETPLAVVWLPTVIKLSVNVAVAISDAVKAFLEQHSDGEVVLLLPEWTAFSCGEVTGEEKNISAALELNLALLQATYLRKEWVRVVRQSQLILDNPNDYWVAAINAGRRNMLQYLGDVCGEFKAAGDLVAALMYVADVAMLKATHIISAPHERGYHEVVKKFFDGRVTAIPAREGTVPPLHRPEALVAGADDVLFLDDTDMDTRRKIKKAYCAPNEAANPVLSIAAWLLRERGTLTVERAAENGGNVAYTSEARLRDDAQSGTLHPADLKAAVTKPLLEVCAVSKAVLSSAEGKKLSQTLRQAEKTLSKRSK

[8] = molecular target: T4, Tyrosyl-tRNA synthetase, putative (Trypanosoma cruzi (strain CL Brener)); experiment: Trypanosoma cruzi tyrosyl tRNA synthetase (TcYRS) SOP; type: functional; settings: 30 µM
[9] = molecular target: Chromo domain-containing protein 1 (Saccharomyces cerevisiae (strain ATCC 204508 / S288c) (Baker's yeast)) (UniProt P32657); experiment: ScCHD-1 Enzyme Inhibition Assay; type: functional; settings: 30 µM; also: in the data most compounds retested in dose-response had high values
Chain of Chromo domain-containing protein 1 (Saccharomyces cerevisiae (strain ATCC 204508 / S288c) (Baker's yeast)) (P32657 whole entry, the tested form may be a part): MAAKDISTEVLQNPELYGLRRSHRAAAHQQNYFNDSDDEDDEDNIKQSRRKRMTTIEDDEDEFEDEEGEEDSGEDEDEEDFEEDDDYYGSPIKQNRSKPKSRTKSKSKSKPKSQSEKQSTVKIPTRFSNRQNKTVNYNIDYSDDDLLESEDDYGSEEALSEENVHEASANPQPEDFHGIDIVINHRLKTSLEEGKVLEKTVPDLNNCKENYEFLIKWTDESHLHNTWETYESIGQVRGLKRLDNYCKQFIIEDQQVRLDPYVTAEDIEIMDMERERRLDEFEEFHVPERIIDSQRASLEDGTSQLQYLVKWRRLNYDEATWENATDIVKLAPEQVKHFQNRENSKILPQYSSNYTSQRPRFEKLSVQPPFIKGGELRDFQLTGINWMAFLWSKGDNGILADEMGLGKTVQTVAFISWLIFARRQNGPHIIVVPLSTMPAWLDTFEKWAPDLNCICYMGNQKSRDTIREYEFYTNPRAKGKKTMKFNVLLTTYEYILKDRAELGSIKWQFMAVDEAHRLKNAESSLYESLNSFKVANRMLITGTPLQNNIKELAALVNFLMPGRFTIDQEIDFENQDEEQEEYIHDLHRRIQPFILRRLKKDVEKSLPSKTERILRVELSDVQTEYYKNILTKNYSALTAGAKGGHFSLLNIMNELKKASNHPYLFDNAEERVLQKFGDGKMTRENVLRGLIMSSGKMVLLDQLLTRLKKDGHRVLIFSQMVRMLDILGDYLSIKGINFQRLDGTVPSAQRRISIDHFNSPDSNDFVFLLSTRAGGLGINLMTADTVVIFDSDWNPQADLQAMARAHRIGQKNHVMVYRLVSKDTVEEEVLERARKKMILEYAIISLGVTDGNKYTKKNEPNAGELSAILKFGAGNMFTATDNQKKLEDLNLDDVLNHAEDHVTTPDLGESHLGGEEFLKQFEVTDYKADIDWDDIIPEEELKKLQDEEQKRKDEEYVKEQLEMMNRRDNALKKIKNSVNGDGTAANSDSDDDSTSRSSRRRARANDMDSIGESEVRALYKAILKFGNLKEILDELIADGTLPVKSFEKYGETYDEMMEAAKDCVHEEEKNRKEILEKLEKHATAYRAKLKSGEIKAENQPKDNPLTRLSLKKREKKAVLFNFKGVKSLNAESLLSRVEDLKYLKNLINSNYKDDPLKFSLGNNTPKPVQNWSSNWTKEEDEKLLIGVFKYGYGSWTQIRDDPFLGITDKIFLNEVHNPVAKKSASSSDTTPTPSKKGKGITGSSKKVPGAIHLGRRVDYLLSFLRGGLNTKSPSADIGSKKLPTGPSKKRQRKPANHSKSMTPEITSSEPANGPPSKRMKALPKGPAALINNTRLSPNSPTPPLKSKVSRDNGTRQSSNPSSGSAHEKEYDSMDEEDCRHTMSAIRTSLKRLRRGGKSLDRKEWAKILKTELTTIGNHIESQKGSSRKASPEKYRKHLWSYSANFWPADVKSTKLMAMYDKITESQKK

SMILES | Percent Effect [1] | Percent Effect [2] | Percent Effect [3] | Percent Effect [4] | Percent Effect (Trypanosoma cruzi) | Percent Effect [5] | Percent Effect [6] | Percent Effect (Homo sapiens) | Percent Effect [7] | Percent Effect [8] | Percent Effect [9]
CC(=O)Nc1nc(CN2CCCCC2Cn2cccn2)cs1 (configuration not stated) | -4.14% | 5.26% | 3.07% | -1.3% | -0.0974% | -1.18% | 10.8% | 20.7% | 9.57% | 15.6% | -6.41%
Cc1nc(C)n(CC2CCCCN2CCC(=O)Nc2cc(C)on2)n1 (configuration not stated) | -3.16% | 6.33% | 3.99% | 1.14% | -1.13% | -0.645% | 11% | 5.13% | -7.29% | 12.7% | -9.87%
Cc1nnc(N2C[C@H](C(=O)NCC3CC3)[C@@H]3CCO[C@@H]3C2)s1 | 0.351% | 0% | 3.72% | 2.6% | -6.02% | -3.23% | 0.696% | 7.74% | 0% | 1.28% | -1.37%
CCn1nnc2c1C(COC)CN(C(=O)Cc1cccs1)C2 (configuration not stated) | -0.417% | 5.41% | -1.12% | -5.98% | -2.93% | -2.5% | 17.8% | -0.944% | 6.93% | 8.54% | 5.86%
Cc1nonc1CC(=O)N1C[C@@H]2CC[C@H](C1)N(Cc1ccccc1)C2=O | -5.85% | -2.7% | -1.13% | 6.66% | -4.83% | -2.86% | 6.9% | 0.776% | 0.529% | 2.44% | -2.68%
O=C(NCCCn1cncn1)NCC(c1ccco1)N1CCCCC1 (configuration not stated) | 1.3% | 10.4% | 2.22% | -12.8% | -5.39% | 5.26% | 17.2% | 12.4% | 4.76% | 18.8% | -13.7%
Cn1cc(CNc2ncnc3c2CCN(Cc2ccsc2)CC3)cn1 | -6.16% | 13.3% | -5.59% | 29.3% | 4.97% | 7.29% | 17.1% | -4.35% | 4.92% | 16.1% | -0.968%
COCCN1CCC(CNC(=O)C2(c3cc(C)cc(C)c3)CCC2)C1 (configuration not stated) | -8.07% | 0% | -6.3% | -4.59% | -1.77% | 2.88% | -4.82% | -6.37% | 2.46% | 1.24% | 2.35%
CCc1csc(C2CCCN(C(=O)c3c[nH]c(C)n3)C2)n1 (configuration not stated) | -1.65% | 7.79% | -3.3% | 1.9% | 6.18% | -1.78% | -3.88% | -6.54% | 2.91% | 12.2% | -6.32%
Cc1ccc(C2CCCCCN2Cc2cn(C)nc2C)s1 (configuration not stated) | -9.52% | 18.2% | 0.0483% | -1.66% | 1.48% | -4.52% | 9.92% | -5.04% | 0% | 14.1% | -7.58%
CCc1ncc2c(n1)CN(Cc1nnc(C)o1)CC2 | -0.796% | 2.74% | -74% | 3.02% | 6.07% | 6.82% | 4.26% | -5.4% | 4.3% | 7.5% | -6.64%
CCc1c(C)sc(NC(=O)CN2CCN(CC)CC2)c1C(=O)OC | -1.97% | -12.5% | -2.07% | 3.39% | 2.62% | 0% | -2.46% | -12.9% | 0% | -2.56% | 2.67%
O=S(=O)(NCC1(O)CCOc2ccccc21)c1cccs1 (configuration not stated) | -8.36% | 0% | 3.61% | -4.67% | -3.72% | -0.455% | 5.86% | 8.26% | 1.07% | 5% | 0.9%
COCCNC(=O)C[C@@H]1COC[C@H]2CN(C(=O)c3cnccn3)C[C@@H]12 | -0.696% | 8.22% | -4.71% | 7.09% | 6.15% | 1.6% | 11.2% | 21.4% | 9.38% | 13.6% | -3.17%
CCOCCCNc1nc(O)cc(C2CC(=O)N(C)C2)n1 (configuration not stated) | -3.32% | 6.76% | -1.4% | 1.36% | 3.95% | -4.41% | 9.83% | -10.5% | 1.07% | 9.09% | -25.9%
COc1nc2c(cc1C(=O)N1C[C@H](N)C[C@H]1C(=O)NC(C)C)CCC2 | -3.3% | 18.1% | -10.6% | 9.06% | 6.51% | 8.83% | 16.3% | 9.52% | 6.32% | 15.4% | -4.1%
Cc1ccc(N2CCCN(C(=O)C(C(C)C)n3cncn3)CC2)nn1 (configuration not stated) | -1.22% | 16.2% | -7.95% | 9.29% | 3.62% | 2.03% | 9.16% | 9.49% | 7.92% | 25.6% | -6.51%
Cc1c(C(=O)NC(CN2CCCC2=O)c2ccccc2)cnn1C (configuration not stated) | 0.252% | 10.5% | 1.96% | -5.31% | -4.7% | 6.9% | 7.69% | 19% | 3.43% | 9.76% | -6.11%
COCCN1CCC(NCc2cccc(F)c2)C1 (configuration not stated) | -3.31% | 13% | -4.27% | 0.179% | -5.24% | -4.27% | 8.78% | 32.2% | 5.83% | 0% | -9.86%
CN(C)C(=O)c1cccc(NC(=O)N(CCO)Cc2ccsc2)c1 | -0.273% | 9.72% | -9.76% | 7.88% | 3.79% | 11% | 11.8% | -1.39% | 5.26% | 12.8% | -3.15%
Cc1cnn(CCNCc2ccc(C#N)cc2F)c1 | -5.04% | 10.8% | -4.08% | 8.42% | -2.51% | 0.554% | 5.75% | 7.34% | 6.93% | 13.4% | -0.768%
c1csc(CN2CCn3c(Cn4cncn4)cnc3C2)n1 | -3.71% | 2.67% | 12.1% | 4.38% | -0.984% | 4.43% | 6.08% | -18.1% | 2.13% | 1.28% | -1.62%
